Experimental data reported in paper PMC4336329 (PLoS ONE, 2015).
About 14,000 (4.5%) of roughly 310,000 compounds showed an effect of 50% or more. The effect is printed as a negative number. The sample as a whole holds a higher share of strong results than the screen did.

Molecular target: human ether-à-go-go-related gene (hERG) potassium channel (human, UniProt Q12809)
Test: primary screen, population patch clamp on CHO cells stably expressing hERG; higher = less effect of the substance
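Also: peak tail current of the secondary pulse compared with the same well before compound.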

Sequence of human ether-à-go-go-related gene (hERG) potassium channel (Q12809 whole entry, looked up): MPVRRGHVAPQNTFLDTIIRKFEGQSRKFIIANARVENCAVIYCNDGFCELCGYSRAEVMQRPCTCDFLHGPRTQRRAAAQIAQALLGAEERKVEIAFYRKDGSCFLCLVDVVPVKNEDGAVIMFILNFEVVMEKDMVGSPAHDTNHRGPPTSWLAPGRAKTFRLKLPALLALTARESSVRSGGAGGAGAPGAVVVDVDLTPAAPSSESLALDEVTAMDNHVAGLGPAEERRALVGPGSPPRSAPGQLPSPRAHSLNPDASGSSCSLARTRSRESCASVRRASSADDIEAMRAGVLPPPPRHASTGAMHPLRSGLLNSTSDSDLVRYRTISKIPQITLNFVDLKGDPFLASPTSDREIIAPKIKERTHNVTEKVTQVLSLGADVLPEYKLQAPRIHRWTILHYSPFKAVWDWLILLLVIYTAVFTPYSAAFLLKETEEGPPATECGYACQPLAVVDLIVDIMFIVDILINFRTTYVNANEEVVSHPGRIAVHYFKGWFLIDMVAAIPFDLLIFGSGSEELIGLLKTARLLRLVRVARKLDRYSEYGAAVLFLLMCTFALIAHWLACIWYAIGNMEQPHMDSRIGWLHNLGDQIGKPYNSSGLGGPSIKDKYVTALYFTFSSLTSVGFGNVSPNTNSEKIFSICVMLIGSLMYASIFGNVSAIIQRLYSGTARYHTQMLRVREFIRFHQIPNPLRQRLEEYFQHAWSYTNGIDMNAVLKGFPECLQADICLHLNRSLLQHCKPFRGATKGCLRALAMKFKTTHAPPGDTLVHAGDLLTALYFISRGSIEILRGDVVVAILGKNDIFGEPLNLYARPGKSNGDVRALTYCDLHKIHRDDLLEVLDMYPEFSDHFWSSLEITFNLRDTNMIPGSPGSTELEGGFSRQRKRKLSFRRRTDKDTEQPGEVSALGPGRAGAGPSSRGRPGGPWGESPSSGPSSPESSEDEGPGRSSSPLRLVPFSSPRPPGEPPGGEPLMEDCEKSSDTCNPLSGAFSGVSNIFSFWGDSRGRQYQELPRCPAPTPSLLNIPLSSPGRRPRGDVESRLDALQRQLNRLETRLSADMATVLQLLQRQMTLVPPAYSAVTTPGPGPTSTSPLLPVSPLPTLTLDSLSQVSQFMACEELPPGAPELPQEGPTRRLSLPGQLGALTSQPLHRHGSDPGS

Row | SMILES | hERG current change (%, negative = inhibition) at 10uM
1 | CC(Oc1cccc(Cl)c1)C(=O)Nc1ccccc1N1CCCC1 (stereo not shown) | -15.3%
2 | Cc1cc(NC(=O)c2c(-c3ccccc3Cl)noc2C)no1 | 5.88%
3 | COc1ccc(/C=c2\sc3nc(-c4ccccc4OC)nn3c2=O)c(OC)c1 | 9.67%
4 | CCOC(=O)N1CCN(C(=O)COc2cccc3c2CCN(Cc2ccccc2F)C3=O)CC1 | -31.4%
5 | CCn1cc(C(=O)O)c(=O)c2cnc(N3CCN(C(=S)Nc4ccc(F)cc4)CC3)nc21 | 13.3%
6 | Cc1c(N=Cc2c(O)n(Cc3ccccc3)c(=O)[nH]c2=O)c(=O)n(-c2ccccc2)n1C | -5.81%
7 | Cc1cc(OC(C)C(=O)N2CCN(c3ccc(F)cc3)CC2)c2c(C)cc(=O)oc2c1 (stereo not shown) | -1.27%
8 | Cc1ccnc(SCc2cn3c(C)cc(C)nc3n2)n1 | -3.93%
9 | Cc1cccc(C)c1NC(=O)CSc1nnc(-c2ccncc2)n1Cc1ccco1 | -29.2%
10 | Cc1c(Cl)c([N+](=O)[O-])nn1CC(=O)NC(C)C1CC2CCC1C2 (stereo not shown) | -12.9%
11 | COC(=O)c1ccc(C(C(=O)NCc2ccccc2)N(Cc2ccco2)C(=O)c2cnccn2)cc1 (stereo not shown) | -25.4%
12 | CN(C)Cc1c(O)ccc2occ(C(=O)c3ccccc3)c12 | -52.8%
13 | CCCCc1ccc(N2C(=NC(=O)C3CCCO3)SC3CS(=O)(=O)CC32)cc1 (stereo not shown) | -56.5%
14 | O=C(c1ccco1)c1cn(CC(=O)N2CCCCC2)c2ccccc12 | -6.34%
15 | CCN1CCN(C(=O)Cn2ncc3c2-c2ccccc2OC3)CC1 | -10.1%
16 | CNC(=S)N1CCN(c2nc(-c3ccc(Cl)cc3)cs2)CC1 | 14.7%
17 | Cc1ccc(S(=O)(=O)N2CCN(C)CC2)cc1C(=O)NC1CCCCC1 | -19.5%
18 | COc1cccc(-n2c(SCC(N)=O)nc3c([nH]c4ccccc43)c2=O)c1 | -0.054%
19 | CCN1/C(=C/c2cccc[n+]2C)Sc2ccc(OC)cc21.[I-] | -67.3%
20 | N#CCSc1nc(-c2ccccc2)nc2ccccc12 | 7.83%
21 | Cc1ccc(C(=O)C[n+]2cc(-c3ccccc3)n3c2CCCCC3)cc1.[Br-] | -11.3%
22 | OCCC1CN(Cc2c(O)ccc3ccccc23)CCN1CCc1ccccc1 (stereo not shown) | -27.1%

Row | SMILES | hERG current change (%, negative = inhibition) at 10uM
23 | CC1(C)CC(=O)/C(=C(\O)CCCN2C(=O)c3ccccc3C2=O)C(=NCCO)C1 | 11.7%
24 | O=C(N/C(=C\c1ccccc1)C(=O)N1CCOCC1)c1ccc(Br)o1 | 3.18%
25 | COc1ccc(NC(=O)C(=O)NCCN2CCN(C(=O)c3cccs3)CC2)cc1 | -45.1%
26 | CCOC(=O)C1CCCN(Cc2ccc(OCC)cc2)C1 (stereo not shown) | -42.9%
27 | N#C/C(=N\[O-])c1nc(-c2ccccc2)cs1.[K+] | -8.69%
28 | COc1ccc(N2CCN(CCCNC(=O)CC3Oc4ccc(C)cc4NC3=O)CC2)cc1 (stereo not shown) | -55.5%
29 | COCCCNC(=O)COc1ccc(Br)cc1Cl | -7.88%
30 | CC(Oc1ccc(F)cc1)C(=O)Nc1cc(S(=O)(=O)N2CCOCC2)ccc1N1CCCCC1 (stereo not shown) | 6.32%
31 | Cc1nc2ccc(S(=O)(=O)NCC(=O)NCCc3ccc(Cl)cc3)cc2s1 | 28.3%
32 | O=S(=O)(c1ccc(Cl)cc1)N1CCN(CCc2ccncc2)CC1 | -55.3%
33 | O=C(NCCCN1CCCC1=O)Nc1ccc(Cl)cc1 | 2.13%
34 | CCCCNC(=O)C1Cc2cc(S(=O)(=O)N3CCCCC3)ccc2N1C(C)=O (stereo not shown) | 17.4%
35 | COc1cccc(C(=O)NC2CCSC2=O)c1 (stereo not shown) | 23.8%
36 | O=C(CSc1n[nH]c(=O)[nH]c1=O)N/N=C/c1ccccc1 | 8.14%
37 | CCOC(=O)c1cc(NC(=O)COc2ccc([N+](=O)[O-])cc2)cc(C(=O)OCC)c1 | -12.9%
38 | CCN(c1ccc(OC)cc1)S(=O)(=O)c1csc(C(N)=O)c1 | 6.68%
39 | CCNCc1ccc(OCc2ccccc2F)c(OC)c1.Cl | -11%
40 | O=C(O)CCSc1nc2ccccc2n1Cc1ccccc1 | 24.1%
41 | COc1cccc(CNC(=O)CCC2CCCN(C(=O)Cc3ccccc3F)C2)c1 (stereo not shown) | -7.61%
42 | O=C(O)c1cccc([N+](=O)[O-])c1C(=O)Nc1cccc2ccccc12 | 21.9%
43 | O=C(NCCS(=O)(=O)N1CCN(c2ccccc2)CC1)C1CC1 | 3.93%
